# Measurements taken from PubChem BioAssay (EPA / NIEHS).
# Activity calls are given as the source filed them. The calls were made as follows: active = hit-call score of the fitted dose curve at least 0.9, where 1 is the maximum; inactive = score below 0.9.
# How the values were obtained:
# Settings in all cases: mRNA level, 48 h; actives raise or lower the signal
# [1] = read-out: Potassium channel subfamily K member 1 (KCNK1), KCNK1 (gene 3775); assay: LTEA_HepaRG_KCNK1: Life Technologies and Expression Analysis (LTEA) Assay for Potassium channel subfamily K member 1 (KCNK1) using HepaRG (AID 2283511)
# In short: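 HepaRG, 48 h exposure, 8-pt half-log series top 100 uM, 0.5% DMSO vehicle, duplicates. Readout: KCNK1 transcript by qRT-PCR (Fluidigm array), housekeeping-normalized; bidirectional curve fit relative to DMSO baseline.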
# [2] = read-out: Keratin 19 (KRT19), KRT19 (gene 3880); assay: LTEA_HepaRG_KRT19: Life Technologies and Expression Analysis (LTEA) Assay for Keratin 19 (KRT19) using HepaRG (AID 2283512)
# In short: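 HepaRG, 48 h chemical exposure, 8-pt half-log CRC from 100 uM, 0.5% DMSO vehicle, duplicates. Readout: TaqMan qRT-PCR of KRT19 mRNA, housekeeping-normalized (ACTB/GAPDH/POLR2A). Bidirectional fit vs DMSO baseline.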
# [3] = read-out: JUN Transcription Factor, JUN (gene 3725); assay: LTEA_HepaRG_JUN: Life Technologies and Expression Analysis (LTEA) Assay for JUN Transcription Factor using HepaRG (AID 2283513)
# In short: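 HepaRG, 48 h exposure, 8-pt half-log series top 100 uM, 0.5% DMSO, duplicate. JUN mRNA by qRT-PCR (Fluidigm), housekeeping-normalized (ACTB/GAPDH/POLR2A); bidirectional curve fit vs DMSO baseline.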
# [4] = read-out: Lipase C (LIPC), LIPC (gene 3990); assay: LTEA_HepaRG_LIPC: Life Technologies and Expression Analysis (LTEA) Assay for Lipase C (LIPC) using HepaRG (AID 2283514)
# In short: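 HepaRG, 48 h exposure, 8-pt half-log series from 100 uM in 0.5% DMSO, duplicates. Readout: LIPC mRNA by Fluidigm qRT-PCR, housekeeping-normalized (ACTB/GAPDH/POLR2A). Gain or loss fitted bidirectionally against DMSO baseline.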
# [5] = read-out: Lipoprotein lipase (LPL), LPL (gene 4023); assay: LTEA_HepaRG_LPL: Life Technologies and Expression Analysis (LTEA) Assay for Lipoprotein lipase (LPL) using HepaRG (AID 2283515)
# In short: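 HepaRG, 48 h exposure, 8-pt half-log dilutions from 100 uM, 0.5% DMSO vehicle, duplicates; qRT-PCR (Fluidigm array) of LPL mRNA vs housekeeping genes; bidirectional curve fit relative to DMSO baseline.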
# [6] = read-out: MicroRNA 122 (MIR122), gene 406906; assay: LTEA_HepaRG_MIR122: Life Technologies and Expression Analysis (LTEA) Assay for MicroRNA 122 (MIR122) using HepaRG (AID 2283516); also: the transcript read is the microRNA miR-122
# In short: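 qRT-PCR read-out (TaqMan, Fluidigm array), normalized to three housekeeping genes; HepaRG cells dosed 48 h at 8 concentrations up to 100 uM in 0.5% DMSO, duplicate; gain or loss fitted against DMSO baseline.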
# [7] = read-out: matrix metalloproteinase-10 (MMP10), MMP10 (gene 4319); assay: LTEA_HepaRG_MMP10: Life Technologies and Expression Analysis (LTEA) Assay for matrix metalloproteinase-10 (MMP10) using HepaRG (AID 2283517)
# In short: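 Transcript levels come from Fluidigm qRT-PCR normalized to three housekeeping genes, with curves fitted bidirectionally against 0.5% DMSO. Human HepaRG cells were dosed for 48 hours at concentrations up to 100 uM.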
# MYC, MYC (gene 4609) = assay: LTEA_HepaRG_MYC: Life Technologies and Expression Analysis (LTEA) Assay for MYC using HepaRG (AID 2283518)
# In short: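 qRT-PCR read-out of MYC transcript (Fluidigm TaqMan, housekeeping-normalized) after 48 h chemical exposure of HepaRG cells; eight concentrations, top 100 uM, half-log steps. Bidirectional curve fitting against 0.5% DMSO vehicle baseline.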
# [8] = read-out: matrix metalloproteinase-3 (MMP3), MMP3 (gene 4314); assay: LTEA_HepaRG_MMP3: Life Technologies and Expression Analysis (LTEA) Assay for matrix metalloproteinase-3 (MMP3) using HepaRG (AID 2283519)
# In short: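 qRT-PCR read-out of MMP3 mRNA (normalised to three housekeeping genes) in HepaRG liver cells after 48 h chemical exposure; 8-point half-log series, top 100 uM, 0.5% DMSO vehicle. Bidirectional curve fitting against DMSO baseline.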
# [9] = read-out: Paternally Expressed 10 (PEG10), PEG10 (gene 23089); assay: LTEA_HepaRG_PEG10: Life Technologies and Expression Analysis (LTEA) Assay for Paternally Expressed 10 (PEG10) using HepaRG (AID 2283520);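 as to AC50: differentiated HepaRG human liver cells in serum-free induction medium with 0.5% DMSO; PEG10 transcript by qRT-PCR normalised to ACTB GAPDH and POLR2A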
# In short: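 qRT-PCR read-out: PEG10 mRNA normalised to three housekeeping genes, fitted bidirectionally against 0.5% DMSO vehicle. HepaRG cells received test chemicals for 48 h in serum-free induction medium, 8 points, top 100 uM, half-log steps.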
smiles,measurement,setting,value
CN(C)CCOC(c1ccccc1)c1ccccc1,outcome,[1],inactive
same,outcome,[2],inactive
same,outcome,[3],inactive
same,outcome,[4],inactive
same,AC50,[5],50 µM (active)
same,outcome,[6],inactive
same,outcome,[7],inactive
same,outcome,"MYC, MYC (gene 4609)",inactive
same,outcome,[8],inactive
same,outcome,[9],inactive
O=C(CCCN1CCC(O)(c2ccc(Cl)cc2)CC1)c1ccc(F)cc1,AC50,[1],84.4 µM (active)
same,AC50,[2],36.7 µM (active)
same,AC50,[3],82.7 µM (active)
same,AC50,[4],84.9 µM (active)
same,AC50,[5],34.4 µM (active)
same,outcome,[6],inactive
same,AC50,[7],82.4 µM (active)
same,AC50,"MYC, MYC (gene 4609)",73.6 µM (active)
same,AC50,[8],12.5 µM (active)
same,outcome,[9],inactive
CCCCCCCCCCCCOS(=O)(=O)O,outcome,[1],inactive
same,AC50,[2],79.9 µM (active)
same,AC50,[3],50 µM (active)
same,AC50,[4],80.4 µM (active)
same,outcome,[5],inactive
same,AC50,[6],86.2 µM (active)
same,AC50,[7],70.2 µM (active)
same,outcome,"MYC, MYC (gene 4609)",inactive
same,outcome,[8],inactive
same,outcome,[9],inactive
CC(=O)Nc1ccc(O)cc1,outcome,[1],inactive
same,outcome,[2],inactive
same,outcome,[3],inactive
same,outcome,[4],inactive
same,outcome,[5],inactive
same,outcome,[6],inactive
same,outcome,[7],inactive
same,outcome,"MYC, MYC (gene 4609)",inactive
same,outcome,[8],inactive
same,outcome,[9],inactive
N=C(N)c1ccc(OCCCCCOc2ccc(C(=N)N)cc2)cc1,outcome,[1],inactive
same,AC50,[2],31 µM (active)
same,AC50,[3],12.6 µM (active)
same,AC50,[4],3.64 µM (active)
same,AC50,[5],68.9 µM (active)
same,AC50,[6],3.63 µM (active)
same,AC50,[7],26.1 µM (active)
same,AC50,"MYC, MYC (gene 4609)",3.56 µM (active)
same,AC50,[9],26.6 µM (active)
CS(=O)(=O)c1ccc([C@@H](CC2CCCC2)C(=O)Nc2cnccn2)cc1Cl,outcome,[1],inactive
same,outcome,[2],inactive
same,outcome,[3],inactive
same,AC50,[4],86.9 µM (active)
same,outcome,[5],inactive
same,AC50,[6],80.8 µM (active)
same,AC50,[7],79.5 µM (active)
same,AC50,"MYC, MYC (gene 4609)",62.7 µM (active)
same,outcome,[8],inactive
same,outcome,[9],inactive
CCCCC=O,outcome,[1],inactive
same,outcome,[2],inactive
same,outcome,[3],inactive
same,outcome,[4],inactive
same,outcome,[5],inactive
same,outcome,[6],inactive
same,outcome,[7],inactive
same,outcome,"MYC, MYC (gene 4609)",inactive
same,outcome,[8],inactive
same,outcome,[9],inactive
Cc1[nH]nc2c1N=C(c1ccccc1Cl)c1cc([N+](=O)[O-])ccc1N2,AC50,[1],3.09 µM (active)
same,AC50,[2],1.24 µM (active)
same,AC50,[3],20.5 µM (active)
same,AC50,[4],11.2 µM (active)
same,AC50,[5],13 µM (active)
same,AC50,[6],7.26 µM (active)
same,AC50,[7],5.91 µM (active)
same,AC50,"MYC, MYC (gene 4609)",82 µM (active)
same,AC50,[8],9.48 µM (active)
same,AC50,[9],3.67 µM (active)
CCCCc1oc2ccccc2c1C(=O)c1cc(I)c(OCCN(CC)CC)c(I)c1,AC50,[1],55.5 µM (active)
same,AC50,[2],37.8 µM (active)
same,AC50,[3],66.1 µM (active)
same,AC50,[4],55.7 µM (active)
same,AC50,[5],47.6 µM (active)
same,AC50,[6],70.4 µM (active)
same,AC50,[7],54.7 µM (active)
same,AC50,"MYC, MYC (gene 4609)",68.7 µM (active)
same,outcome,[8],inactive
same,AC50,[9],22.6 µM (active)
O=C(c1ccccc1)c1ccccc1,outcome,[1],inactive
same,outcome,[2],inactive
same,outcome,[3],inactive
same,outcome,[4],inactive
same,outcome,[5],inactive
same,outcome,[6],inactive
same,outcome,[7],inactive
same,outcome,"MYC, MYC (gene 4609)",inactive
same,outcome,[8],inactive
same,outcome,[9],inactive
CCCCC(CC)C(=O)O (centres undefined),outcome,[1],inactive
same,outcome,[2],inactive
same,outcome,[3],inactive
same,outcome,[4],inactive
same,outcome,[5],inactive
same,outcome,[6],inactive
same,outcome,[7],inactive
same,outcome,"MYC, MYC (gene 4609)",inactive
same,outcome,[8],inactive
same,outcome,[9],inactive
CCCCCCCCCCCCCCC,outcome,[1],inactive
same,outcome,[2],inactive
same,outcome,[3],inactive
same,outcome,[4],inactive
same,outcome,[5],inactive
same,outcome,[6],inactive
same,outcome,[7],inactive
same,outcome,"MYC, MYC (gene 4609)",inactive
same,outcome,[8],inactive
same,outcome,[9],inactive
CCC(C)c1ccccc1O (centres undefined),outcome,[1],inactive
same,outcome,[2],inactive
same,outcome,[3],inactive
same,outcome,[4],inactive
same,outcome,[5],inactive
same,outcome,[6],inactive
same,outcome,[7],inactive
same,outcome,"MYC, MYC (gene 4609)",inactive
same,outcome,[8],inactive
same,outcome,[9],inactive
O=C1NS(=O)(=O)c2ccccc21,outcome,[1],inactive
same,outcome,[2],inactive
same,outcome,[3],inactive
same,outcome,[4],inactive
same,outcome,[5],inactive
same,outcome,[6],inactive
same,outcome,[7],inactive
same,outcome,"MYC, MYC (gene 4609)",inactive
same,outcome,[8],inactive
same,outcome,[9],inactive
OCC(CO)(CBr)CBr,outcome,[1],inactive
same,outcome,[2],inactive
same,outcome,[3],inactive
same,outcome,[4],inactive
same,outcome,[5],inactive
same,outcome,[6],inactive
same,outcome,[7],inactive
same,outcome,"MYC, MYC (gene 4609)",inactive
same,outcome,[8],inactive
same,outcome,[9],inactive
CN(Cc1cnc2nc(N)nc(N)c2n1)c1ccc(C(=O)N[C@@H](CCC(=O)O)C(=O)O)cc1,outcome,[1],inactive
same,outcome,[2],inactive
same,outcome,[3],inactive
same,outcome,[4],inactive
same,outcome,[5],inactive
same,outcome,[6],inactive
same,outcome,[7],inactive
same,outcome,"MYC, MYC (gene 4609)",inactive
same,outcome,[8],inactive
same,outcome,[9],inactive
